Screening results: PubChem, National Center for Advancing Translational Sciences (NCATS)
Rows were chosen to be rich in hits. Some 3% of all compounds tested hit in one or more screens of this group.
LmPK inhibitor = LmPK (Leishmania mexicana) enzyme inhibition. Q27686. purified LmPK, Kinase-Glo ATP luminescence, 1 h. Potency, µM (top dose mostly 57.5 µM), inactives show at the top dose activity change, negative = inhibition, actives largely listed as inhibitors. actives 0.37% (n = 290,000)
Target sequence (Q27686 whole entry, looked up): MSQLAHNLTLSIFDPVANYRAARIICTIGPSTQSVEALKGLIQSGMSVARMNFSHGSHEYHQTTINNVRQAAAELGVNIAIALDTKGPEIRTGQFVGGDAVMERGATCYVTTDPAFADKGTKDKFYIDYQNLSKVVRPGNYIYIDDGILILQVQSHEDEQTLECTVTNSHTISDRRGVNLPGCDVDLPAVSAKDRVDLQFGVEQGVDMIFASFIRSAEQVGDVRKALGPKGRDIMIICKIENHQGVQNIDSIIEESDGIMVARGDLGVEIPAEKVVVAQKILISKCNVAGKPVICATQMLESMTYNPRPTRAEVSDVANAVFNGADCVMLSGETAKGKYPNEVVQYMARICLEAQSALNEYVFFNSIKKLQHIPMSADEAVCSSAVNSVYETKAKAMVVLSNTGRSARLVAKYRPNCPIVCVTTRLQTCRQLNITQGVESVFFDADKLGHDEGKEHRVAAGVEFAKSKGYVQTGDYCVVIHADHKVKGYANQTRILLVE
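Pyruvate kinase activity monitored as ATP production (luciferase luminescence). Conditions: 0.1 nM enzyme, 0.5 mM PEP, 0.1 mM ADP, 1 h, RT; normalized against uninhibited and no-enzyme wells.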
Sm TGR block = blocks Schistosoma mansoni thioredoxin glutathione reductase | Potency, µM (titrated, usually from 114 µM), for inactives: at the highest dose activity change, negative = inhibition, hits mostly inhibitors | purified TGR, DTNB reduction, TNB absorbance 405 nm | actives 3% (n = 360,000); also: nearly all actives have a fitted effect of over 60% in size
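Kinetic colorimetric format: TGR-catalysed, NADPH-driven DTNB reduction monitored via TNB absorbance. Enzyme dispensed at 20 nM; compound exposure 15 min at room temperature before reaction start.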
RE007 growth inh = less growth of the S. pombe RE007 Vpr strain; S. pombe RE007 Vpr strain, BacTiter-Glo ATP luminescence, 24 h; AID 651644; actives 0.21% (n = 360,000); Potency, µM (top dose mostly 92.2 µM), for inactives: at the highest dose activity change, negative = less growth, actives largely listed as inhibitors; active = well fitted falling curve with a large enough effect; inconclusive = small, poorly fitted or top-dose-only effect; inactive = no such curve, though single readings can be large or run the other way; also: nearly all actives have a fitted effect of over 50% in size
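Fission yeast strain RE007, carrying one chromosomally integrated HIV-1 vpr copy, was seeded at OD 0.01 in PMG+AL medium with 23 nL pinned compound. After 24 h at 30 °C and 99% humidity, viability was read by BacTiter-Glo luminescence.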
TbPYK inhibitor = T. brucei pyruvate kinase inhibition; TbPYK enzyme, Kinase-Glo Plus ATP luminescence, 45 min; actives 0.12% (n = 410,000); Potency, µM (top dose mostly 76.8 µM), inactives show top-dose activity, negative = inhibition, most hits filed as inhibitors; also: nearly all actives have a fitted effect of over 50% in size
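TbPYK + substrate in 50 mM TEA pH 7.2, 100 mM KCl, 10 mM MgCl2, 0.05% BSA, 0.01% Tween-20; cpd pinned; ADP 130 uM final; 45 min RT; Kinase-Glo Plus 10 min; luminescence endpoint.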
Active calls of the source: *; ? = inconclusive; nt = not tested or not shown; [ ] = remark or other dose. Unless noted, calls follow the shape of the dose curve; as a rule, active = well fitted curve in the direction sought with a large enough effect; inconclusive = small, poorly fitted or top-dose-only effect, or another doubt; inactive = no such curve, though single readings can be large; an effect the other way counts as inactive or inconclusive. % is scaled to controls: 0 for no effect and ±100 for the full control effect; potency is read from the fitted curve at half-maximal effect.

SMILES | LmPK inhibitor | Sm TGR block | RE007 growth inh | TbPYK inhibitor
Cn1cnc([N+](=O)[O-])c1Oc1ccccc1 | -3% | 35µM* | 4% | 13%
CC1CCCN(CC(=O)Nc2cc(S(=O)(=O)N3CCOCC3)ccc2N2CCCC2)C1 (configuration not stated) | nt | 3% | -15% | -8%
CCOC(=O)/C(C#N)=C/c1cc2cc(C)c(C)cc2nc1Cl | 4% | -29% | -4% | -1%
CCCCN(CC)CCCNC(=O)c1ccc2c(c1)NC(=O)CN2C | nt | 22µM* | nt | -3%
COc1cc(-c2nc3ccccn3c2/N=C/c2cc(OC)c(O)cc2Cl)ccc1O | 6% | 25µM* | ? | -9%
Cc1c(-c2ccc(Cl)cc2)[n+](=O)c2c(n1[O-])CCCC2 | -2% | 13% | 2% | -6%
COc1ccc(N2C(=O)CC(N3CCOCC3)C2=O)cc1 (configuration not stated) | 1% | 25µM* | ? | 0%
CC(C)c1nnc(NC(=O)c2nc(S(=O)(=O)Cc3ccccc3F)ncc2Cl)s1 | -9% | 32µM* | -9% | -9%
Cc1cc(O)c(CN2CCN(c3ccccc3)CC2)c2oc(=O)cc(C)c12 | nt | -3% | nt | -6%
O=S(=O)(c1ccccc1)c1cc(O)ccc1O | -3% | 28µM* | -1% | -18%
Cc1nn(-c2ccc(N3CCCC3)nn2)c(C)c1CCC(=O)NCc1ccccc1F | nt | ? | nt | 3%
Cc1cccc2cc(C3CC(c4ccco4)=NN3S(C)(=O)=O)c(Cl)nc12 (configuration not stated) | 0% | 32µM* | 25% | -2%
CC(C)N=c1scc(-c2cccs2)n1/N=C/c1ccc(O)c(O)c1O | -11% | 20µM* | ? | -23%
COC(=O)[C@H](NC(=O)c1cc([C@@H](NC(=O)OC(C)(C)C)C(C)C)sc1N)C(C)C | nt | nt | -20% | nt
COc1ccc(OC)c(NS(=O)(=O)c2cc3c(cc2Cl)N(C(C)=O)CCO3)c1 | nt | 2.5µM* | nt | 0%
O=C(NCC#CCOCc1ccccc1)c1ccccc1 | -2% | 7.1µM* | 2% | 4%
CCOc1ccc(Nc2nc(N)c3ccccc3n2)cc1 | -4% | -3% | ? | ?
O=C(Cc1ccccc1)Nc1ccccc1C(=O)N1CCCCCC1 | 0% | 6% | 5% | -20%
O=c1c(-c2ccc(F)cc2)nc2cncnc2n1C1CC1 | nt | nt | nt | -5%
COc1cccc(CN2CCN(Cc3cc4ccccc4o3)CC2CCO)c1 (configuration not stated) | 4% | 2% | -7% | 1%
COCCNC(=O)CCC1CCN(Cc2cccc(-c3ccc(C)o3)c2)CC1 | 4% | 40µM* | 17% | -6%
O=C(CC1SC(N2CCOCC2)=NC1=O)Nc1ccccc1Cl (configuration not stated) | nt | 45µM* | -4% | 6%
Cc1cc(Cl)ccc1OCC(=O)N(Cc1ccco1)c1c(N)n(Cc2ccccc2)c(=O)[nH]c1=O | nt | nt | -10% | 0%
CCc1ccc(NC2CC(=O)N(c3ccc(OC)cc3OC)C2=O)cc1 (configuration not stated) | 0% | 35µM* | -11% | 9%
CC(=O)c1ccc(NC(=O)CSc2nc(=O)n(Cc3ccccn3)c3c2CCC3)cc1 | nt | -1% | nt | 1%
SMILES | LmPK inhibitor | Sm TGR block | RE007 growth inh | TbPYK inhibitor
CN1C(=O)CC(Sc2ccccc2C(=O)O)C1=O (configuration not stated) | -4% | ? | -26% | -1%
CCN1CCN(C(=O)Cn2ncc3c4ccccc4n(Cc4c(C)cc(C)cc4C)c3c2=O)CC1 | nt | 1% | nt | 3%
C[C@H](O)CN(C)C | nt | nt | nt | 7%
O=C(Nc1cc(F)ccc1F)c1cc2nc(-c3ccco3)cc(C(F)(F)Cl)n2n1 | nt | 22µM* | nt | 0%
CN(C)S(=O)(=O)c1ccc(C(=O)OCC(=O)NCc2ccco2)cc1 | 3% | 35µM* | -6% | 3%
O=S1(=O)c2ccccc2C(CCO)N1Cc1ccccc1 (configuration not stated) | 0% | 28µM* | 9% | 1%
